Shn3 3UTR inh: reduces Shn3 3'UTR luciferase signal in osteoblasts. hit rate 0.52% among 360,000. AID 588674. Clone20 osteoblast Shn3 3'UTR firefly luciferase, 24 h. inhibition, % at 12.5 µM;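 active = mean inhibition of at least 75% with every replicate also reaching 75%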;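 note: 0% = median of neutral control wells and 100% = pilot-screen positive control compound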
NCOA2 inhibitor: human SRC2 (NCOA2) inhibition. HEK293 GAL4-SRC2 luciferase reporter, luminescence. Q15596. AID 651957. inhibition, % at 9 µM. hit rate 0.17% among 370,000;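 active = inhibition above the mean inhibition of all tested compounds plus 3 SD, set per campaign, cut at about 52% in these data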;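 note: 0% = DMSO treated cells and 100% = cells given Gossypol at 36 µM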
SRC1 inh: inhibits human SRC1 coactivator; HEK293 GAL4-SRC1 luciferase reporter, luminescence; AID 588354; Q15788; inhibition, % at 3.6 µM; hit rate 0.12% among 360,000;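 active = inhibition above the campaign mean plus 3 SD, with each screening campaign given its own cutoff, cut at about 60% in these data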;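 note: 0% = DMSO treated cells and 100% = gossypol at 36 µM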
Gli-Sufu block: Gli-Sufu pathway antagonism. Sufu-KO-LIGHT fibroblasts, Gli luciferase reporter luminescence. inhibition, % at 5 µM. hit rate 0.74% among 340,000;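 active = inhibition above about 55%, limit read from the data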;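 note: 0% = DMSO-treated cells and 100% = wells with medium but no cells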
SRC3 inh: inhibits human SRC3 coactivator; AID 588352; hit rate 0.17% among 360,000; HEK293 GAL4-SRC3 luciferase reporter, luminescence; inhibition, % at 3.6 µM;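 active = inhibition above a per-campaign cutoff, the mean of all compounds plus 3 SD, cut at about 60% in these data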;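 note: 0% = DMSO-treated cells and 100% = gossypol-treated cells at 36 µM; higher means less SRC3-driven luciferase light from the GAL4 reporter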
LRH-1 inv ag: inverse agonists of human LRH-1 (NR5A2); O00482; HEK293T StAR-luciferase reporter, LRH-1 transfected, 24 h; inhibition, % at 3.6 µM; hit rate 0.13% among 360,000; AID 602396;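 active = inhibition above the mean inhibition of all tested compounds plus 3 SD, cut at about 73% in these data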;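 note: 0% = DMSO wells and 100% = reporter-only cells lacking LRH-1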
An asterisk follows results filed as active; ? = inconclusive; · = no result shown. Sampled rows, rich in hits. Any-hit rate of the full collection: about 1.1%.

SMILES	Shn3 3UTR inh	NCOA2 inhibitor	SRC1 inh	Gli-Sufu block	SRC3 inh	LRH-1 inv ag
COc1ccc(CCNc2cc(N3CCN(C(=O)c4ccccc4F)CC3)ccc2[N+](=O)[O-])cc1OC	88*	31	19	-13	29	12
COc1ccc(C(=O)NCC(=O)OCc2c(Cl)cccc2Cl)cc1OC	-4	4	-7	1	66*	-8
O=S1(=O)c2ccc(Br)cc2OC[C@@H](c2ccccc2)N1Cc1cn(Cc2ccccc2)nn1	·	-1	·	·	·	·
CCCCCCCCN1C(=O)N2Cc3cc(OC)ccc3C2CS1(=O)=O (stereo unspecified)	·	-1	·	·	·	·
Cc1ccc(NS(=O)(=O)c2ccccc2F)cc1S(=O)(=O)N1CCCCC1	-23	4	4	6	20	-14
COc1ccc(CCNS(=O)(=O)c2csc(C(N)=O)c2)cc1OC	-12	-70	-2	-9	-4	4
Cc1ccc(C(=O)O/N=C(\N)c2ccccn2)c(Cl)c1	69	77*	36	48	57	50
CCOc1ccc(NC(=O)CN2CCCN(c3ccc(OC)cc3)CC2)cc1	·	-20	·	·	·	·
Cc1cc(C)cc(C(=O)OCCN(C)C2CN(Cc3cn(Cc4ccc([N+](=O)[O-])cc4)nn3)S(=O)(=O)C2)c1 (stereo unspecified)	·	-4	·	·	·	·
COc1cc2c(cc1OC)C(C1C(=O)CC(C)(C)CC1=O)N(C(=O)CCl)CC2 (stereo unspecified)	1	9	-34	-4	3	24
Nc1c(Cl)ncnc1N/N=C/c1ccc2ccccc2n1	75	-54	-52	66*	-59	-12
O=Cc1s/c(=N\S(=O)(=O)c2ccccc2)n(CCCCl)c1Cl	93*	-9	-22	-2	-6	-2
CCCCC(=O)Nc1nnc(SCC(=O)NCC2CCCO2)s1 (stereo unspecified)	-1	-44	-50	-6	20	28
CCOC(=O)c1c(C)nn(-c2ccc(NC(=O)c3cccs3)cc2)c1C	16	16	5	3	8	14
COc1ccc(CN(CC#Cc2ccccc2)Cc2ccccc2)c(OC)c1	·	-11	·	·	·	·
Cc1cccc(Nc2nc(N)nc(CCl)n2)c1C	-11	43	24	81*	52	32
CC(=O)N1CCc2cc(S(=O)(=O)NCCC(=O)N(C)Cc3ccccc3F)ccc21	·	19	·	·	·	·
O=C(Nc1cccc(S(=O)(=O)NC2=NCCC2)c1)C1CC(=O)N(c2ccc3c(c2)OCCO3)C1 (stereo unspecified)	87*	-52	14	·	29	11
O=C(CN1CC(c2ccccc2)CC1=O)N/N=C/c1cc(Br)ccc1O (stereo unspecified)	88*	29	20	25	37	26
CN(C)c1ccc(C=c2c3ccccc3n3c2cc(-c2ccccc2)[n+]3C)cc1	?	-29	65*	86*	83*	91*
C[n+]1cc2c3c(ccc2c2ccc4cc5c(cc4c21)OCO5)OCO3	·	87*	·	·	·	·
CC(=O)c1cc(-c2cccc(Cl)c2O)c(=O)n2c1CCC2	·	16	·	·	·	·
COC(=O)C1CN(CC(C)C)CCS(=O)(=O)N1Cc1ccc(Cl)cc1 (stereo unspecified)	·	16	·	·	·	·
COC(=O)[C@]12C[C@H](CC(=O)N3CCSCC3)C(=O)N(Cc3cccc4ccccc34)C1=C[C@H](C1CCCC1)O[C@@H]2C	·	11	·	·	·	·
CCOc1cccc(/C=N/NC(=S)Nc2ccccc2[N+](=O)[O-])c1O	24	60*	84*	54	80*	79*
SMILES	Shn3 3UTR inh	NCOA2 inhibitor	SRC1 inh	Gli-Sufu block	SRC3 inh	LRH-1 inv ag
Oc1c(Cl)cc(Cl)cc1/C=N/Nc1ncc(Br)cn1	90*	8	5	51	6	2
COc1ccc(-c2noc(CCCC(=O)N3CCN(c4cc(C)ccc4C)CC3)n2)cc1	-50	-23	-83	7	-54	-60
C(=C\c1ccccn1)/c1ccccn1	-42	-55	-57	-28	-66	-44
O=C(OC12CCCN(C1)/C(=C/c1ccncc1)C2)c1ccc(Cl)cc1 (stereo unspecified)	·	35	·	·	·	·
O=C(Nc1nc2ccccc2[nH]1)c1ccccc1F	80	65*	50	-15	64*	44
CC1=NN(c2nc3ccccc3[nH]2)C(=O)C1Cc1ccccc1 (stereo unspecified)	84	·	51	29	75*	81*
CCn1c(SCc2c(F)cccc2F)nc2sc3c(c2c1=O)CCCC3	·	-8	·	·	·	·
O=C(CCCN1C(=O)/C(=C/c2ccccc2Cl)SC1=S)NNC(=O)c1ccc(Cl)cc1Cl	42	81*	27	26	34	3
CCOC(=O)[C@]12CCCC=C1N(Cc1ccc(OC)cc1)C(=O)[C@@H]2CC(=O)NCCC(C)C	·	12	·	·	·	·
CCOc1ccc(CCNC(=O)c2cc(-c3ccccc3)c(N3CCOCC3)s2)cc1OC	·	9	·	·	·	·
CCCOc1ccc2oc(=O)c3c(c2c1)CCCN3C(=O)CN1CCN(c2ncccn2)CC1	94*	1	-12	-1	-6	53
O=C(c1cc(-c2ccccc2)on1)N1CCC(Oc2cccnc2)CC1	·	-7	·	·	·	·
CCCOc1ccc(C2NC(=O)NC2=O)cc1 (stereo unspecified)	25	-14	-21	0	1	19
O=C(/C=C/c1ccc(O)c(O)c1)OCCc1ccccc1	95*	4	-29	50	-38	-67
CCOCC(=O)NC1CCc2cc(OC)c(OC)c(OC)c2-c2ccc(SC)c(=O)cc21 (stereo unspecified)	2	11	-5	48	21	14
CCCCCC[n+]1ccccc1/C=C/c1ccc(N(C)C)cc1	76	23	72*	·	82*	98*
CCNC(=S)NNC(=O)c1ccccn1	5	12	8	-11	15	11
COCc1nn2c(N)c(C#N)cnc2c1-c1ccccc1	95*	-12	-19	2	0	-1
Cc1cc(C(=O)NCc2cc(F)cc3c2OCOC3)nn1C	1	-17	-3	9	24	1
CCCCCCCC[n+]1cccc2c3ccccc3ccc21	80	15	38	90*	81*	88*
CSCCCNC(=O)CN1C(=O)C2CCCCN2C(=O)c2ccccc21 (stereo unspecified)	·	-8	·	·	·	·
C(=N\Nc1nc2ccccc2[nH]1)/c1cccc2cccnc12	78	2	-11	67*	62*	64
